Records with an inconclusive call do not appear. Entries that show only a call come without a potency. Activity calls are given as the source filed them. Unless noted, calls come from the whole dose curve.
Experiments:
[1] = Nuclear factor erythroid 2-related factor 2/antioxidant responsive element (Nrf2/ARE) small molecule agonists: luciferase reporter gene qHTS assay in human keratinocytes (AID 1919969); note: nearly all actives have a fitted effect of over 35% in size; note: potency is the fitted concentration of half-maximal effect
[2] = biological target: Gonadotropin-releasing hormone receptor (Homo sapiens) (UniProt P30968); assay: Human gonadotropin-releasing hormone receptor (GnRHR) small molecule agonists, calcium flux assay in GnRHR-HEK293 cells (AID 1920063); note: nearly all actives have a fitted effect of over 35% in size
Sequence of Gonadotropin-releasing hormone receptor (Homo sapiens) (P30968 whole entry, looked up): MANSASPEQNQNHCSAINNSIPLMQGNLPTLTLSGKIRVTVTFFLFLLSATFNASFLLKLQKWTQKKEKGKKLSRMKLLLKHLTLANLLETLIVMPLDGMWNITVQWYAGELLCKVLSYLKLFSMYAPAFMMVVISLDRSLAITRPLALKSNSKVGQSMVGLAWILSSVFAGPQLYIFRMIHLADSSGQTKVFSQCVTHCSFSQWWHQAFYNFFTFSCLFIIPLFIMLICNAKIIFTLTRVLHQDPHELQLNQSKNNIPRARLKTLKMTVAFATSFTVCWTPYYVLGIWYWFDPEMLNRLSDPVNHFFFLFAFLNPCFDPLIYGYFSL
In short: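 We seeded human GnRHR-expressing HEK293 cells for 18 hours, loaded them with calcium dye for an hour at 37 C, added test compounds, and recorded fluorescence intensity kinetically for three minutes.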

[3] = biological target: KiSS-1 receptor (Homo sapiens) (UniProt Q969F8); assay: Human kisspeptin (KISS1R) small molecule agonists, calcium flux assay in KISS1R-HEK293 cells (AID 1920064; active = well fitted activation curve with a large enough effect in the repeat runs)
Sequence of KiSS-1 receptor (Homo sapiens) (Q969F8 whole entry, looked up): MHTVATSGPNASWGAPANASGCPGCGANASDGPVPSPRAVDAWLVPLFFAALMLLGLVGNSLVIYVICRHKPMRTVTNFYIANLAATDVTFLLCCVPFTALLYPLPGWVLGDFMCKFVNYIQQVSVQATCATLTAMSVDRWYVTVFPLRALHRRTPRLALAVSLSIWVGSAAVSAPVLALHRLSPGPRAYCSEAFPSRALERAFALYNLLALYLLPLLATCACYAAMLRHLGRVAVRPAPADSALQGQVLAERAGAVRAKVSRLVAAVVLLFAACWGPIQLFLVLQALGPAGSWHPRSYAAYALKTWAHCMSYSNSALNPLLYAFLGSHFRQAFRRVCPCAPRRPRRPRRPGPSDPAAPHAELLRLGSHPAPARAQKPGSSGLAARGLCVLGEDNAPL
In short: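 Kinetic calcium assay, 1 s sampling over 3 min at Ex/Em 480/540, in HEK293 cells engineered with human KISS1R; compounds delivered in DMSO after 1 h dye loading.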

[4] = G protein-coupled receptor (GPCR) small molecule agonists, calcium flux assay: HEK293 wild type cell line counter screen (AID 1920065)
In short: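 Calcium-sensitive dye, loaded 1 h at 37 C into cells cultured 18 h, reports compound-evoked calcium release as fluorescence (Ex/Em 480/540), measured over 3 min. Agonist mode; 15-point titrations, triplicate.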

[5] = p53 small molecule agonists, cell-based qHTS assay with human liver microsomes (AID 1963577);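 note: p53 response element beta-lactamase reporter cells with liver microsomes plus NADPH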
In short: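 With metabolic activation: human liver microsomes (0.5 mg/mL final) plus NADPH (0.5 mg/mL final) added alongside compounds to p53RE-bla cells; 16 h 37 C exposure; beta-lactamase read by LiveBLAzer fluorescence.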

[6] = p53 small molecule agonists, cell-based qHTS assay with rat liver microsomes (AID 1963578)
In short: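 Metabolic activation by rat liver microsomes and NADPH, each 0.5 mg/mL final, added right after compounds to p53RE-bla reporter cells (4,000/well, plated 5 h earlier). 16 h at 37 C, then LiveBLAzer substrate for 2 h at room temperature in the dark; fluorescence read-out.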

[7] = p53 small molecule agonists, cell-based qHTS assay with rat liver microsomes: qHTS cell viability counter screen (AID 1963580); note: nearly all actives have a fitted effect of over 45% in size
In short: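 In HCT-116 cells carrying a p53 response element-bla reporter, compounds were metabolically activated in situ by rat liver microsomes with NADPH over 16 h. Cell ATP content then served as the cytotoxicity measure.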

[8] = p53 small molecule agonists, cell-based qHTS assay: qHTS cell viability counter screen (AID 1963581); note: nearly all actives have a fitted effect of over 45% in size; note: potency is the fitted concentration of half-maximal effect
In short: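 Following 5 h attachment, HCT-116 p53RE-bla cells took up compound for 16 h at 37 C; the reporter was read with B/G FRET substrate (2 h RT), and viability then via CellTiter-Glo ATP luminescence.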

[9] = p53 small molecule agonists, cell-based qHTS assay (AID 1963582; active = well fitted activation curve with a large enough effect in the signal ratio in the repeat runs, not every such curve was filed as active; the % refers to the signal ratio)
In short: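 In this cell-based concentration-response screen, a p53 response element drives beta-lactamase; cells received DMSO-borne compounds after 5 h culture and were incubated a further 16 h before FRET substrate development.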

[10] = biological target: 5-hydroxytryptamine receptor 2A (Homo sapiens) (UniProt P28223); assay: 5-hydroxytryptamine receptor 2A (HTR2A) small molecule antagonists, cell-based qHTS assay (AID 1963586); note: nearly all actives have a fitted effect of over 45% in size; note: potency is the fitted concentration of half-maximal effect
Sequence of 5-hydroxytryptamine receptor 2A (Homo sapiens) (P28223 whole entry, looked up): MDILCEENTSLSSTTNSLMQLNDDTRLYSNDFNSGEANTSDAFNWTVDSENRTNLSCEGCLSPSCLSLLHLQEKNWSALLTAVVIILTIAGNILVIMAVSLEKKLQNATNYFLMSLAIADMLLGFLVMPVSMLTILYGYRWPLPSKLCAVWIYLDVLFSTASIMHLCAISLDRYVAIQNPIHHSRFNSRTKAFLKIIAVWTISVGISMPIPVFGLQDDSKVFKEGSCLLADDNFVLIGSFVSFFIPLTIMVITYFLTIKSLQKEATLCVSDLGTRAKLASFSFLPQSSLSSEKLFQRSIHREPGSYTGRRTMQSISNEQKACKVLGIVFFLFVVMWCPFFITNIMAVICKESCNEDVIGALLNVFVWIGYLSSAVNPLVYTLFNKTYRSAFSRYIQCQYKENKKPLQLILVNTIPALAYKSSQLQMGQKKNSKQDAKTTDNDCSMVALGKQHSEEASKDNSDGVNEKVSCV
In short: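 Antagonist-mode intracellular calcium assay: DOI (4 nM) added after 5 min compound pre-incubation at room temperature to dye-loaded HTR2A-CHO cells. Fluorescence followed for 3 min, sampled every second.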

[11] = biological target: 5-hydroxytryptamine receptor 2A (Homo sapiens) (UniProt P28223); assay: 5-hydroxytryptamine receptor 2A (HTR2A) small molecule agonists, cell-based qHTS assay (AID 1963587); note: nearly all actives have a fitted effect of over 30% in size; note: potency is the fitted concentration of half-maximal effect
In short: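 HTR2A-CHO cells, plated 18 h at 37 C/5% CO2, dye-loaded 1 h at 37 C; compounds in DMSO added by pin tool (agonist mode). Intracellular calcium flux read as kinetic fluorescence on FDSS over 2 min at 1 s intervals.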

[12] = biological target: Muscarinic acetylcholine receptor M1 (Homo sapiens) (UniProt P11229); assay: Cholinergic receptor muscarinic 1 (CHRM1) small molecule antagonists, cell-based qHTS assay (AID 1963588); note: nearly all actives have a fitted effect of over 40% in size
Sequence of Muscarinic acetylcholine receptor M1 (Homo sapiens) (P11229 whole entry, looked up): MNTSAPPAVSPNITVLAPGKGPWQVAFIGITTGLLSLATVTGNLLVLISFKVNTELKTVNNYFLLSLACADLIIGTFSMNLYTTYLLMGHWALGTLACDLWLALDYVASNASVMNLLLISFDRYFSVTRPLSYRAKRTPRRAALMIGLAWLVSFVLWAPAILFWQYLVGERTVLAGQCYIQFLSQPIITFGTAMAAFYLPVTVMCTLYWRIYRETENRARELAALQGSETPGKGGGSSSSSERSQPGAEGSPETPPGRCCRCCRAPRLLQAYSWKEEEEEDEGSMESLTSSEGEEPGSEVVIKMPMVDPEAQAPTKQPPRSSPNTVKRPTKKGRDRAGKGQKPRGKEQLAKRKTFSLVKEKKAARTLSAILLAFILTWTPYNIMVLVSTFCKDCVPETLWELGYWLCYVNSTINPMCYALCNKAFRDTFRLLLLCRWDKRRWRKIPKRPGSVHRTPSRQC
In short: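 CHRM1-CHO calcium-flux assay, antagonist mode. Cells were seeded 18 h, dye-loaded 1 h at 37 C and given compound for 5 min at RT, then acetylcholine was added at 50nM. FDSS fluorescence was read 3 min; 15 concentrations, three runs.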

[13] = biological target: Muscarinic acetylcholine receptor M1 (Homo sapiens) (UniProt P11229); assay: Cholinergic receptor muscarinic 1 (CHRM1) small molecule agonists, cell-based qHTS assay (AID 1963589); note: nearly all actives have a fitted effect of over 35% in size
In short: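 Measures agonist-induced intracellular calcium rise. Stable human CHRM1 CHO line, 1 h dye load at 37 C, compounds from DMSO, kinetic fluorescence read.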

[14] = cAMP Responsive Elements (CRE) small molecule agonists, cell-based qHTS assay (AID 1963590)
In short: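 A CRE-responsive beta-lactamase reporter in HEK 293T cells was used. Treatment ran 3 h at 37 C; detection used LiveBLAzer B/G FRET substrate for 2 h at room temperature.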

[15] = cAMP Responsive Elements (CRE) small molecule antagonists, cell-based qHTS assay (AID 1963591; active = well fitted inhibition curve with a large enough effect in the signal ratio in the repeat runs, not every such curve was filed as active; the % refers to the signal ratio)
In short: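 HEK293T cells carrying a CRE-driven beta-lactamase reporter receive compound and NKH477 (0.25 uM final) for 3 h. Fluorescence from LiveBLAzer B/G FRET substrate is read after 2 h at room temperature.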

[16] = biological target: Beta-2 adrenergic receptor (Homo sapiens) (UniProt P07550); assay: Adrenergic beta2 receptor (ADRB2) small molecule antagonists, cell-based qHTS assay (AID 1963592); note: nearly all actives have a fitted effect of over 50% in size; note: potency is the fitted concentration of half-maximal effect
Sequence of Beta-2 adrenergic receptor (Homo sapiens) (P07550 whole entry, looked up): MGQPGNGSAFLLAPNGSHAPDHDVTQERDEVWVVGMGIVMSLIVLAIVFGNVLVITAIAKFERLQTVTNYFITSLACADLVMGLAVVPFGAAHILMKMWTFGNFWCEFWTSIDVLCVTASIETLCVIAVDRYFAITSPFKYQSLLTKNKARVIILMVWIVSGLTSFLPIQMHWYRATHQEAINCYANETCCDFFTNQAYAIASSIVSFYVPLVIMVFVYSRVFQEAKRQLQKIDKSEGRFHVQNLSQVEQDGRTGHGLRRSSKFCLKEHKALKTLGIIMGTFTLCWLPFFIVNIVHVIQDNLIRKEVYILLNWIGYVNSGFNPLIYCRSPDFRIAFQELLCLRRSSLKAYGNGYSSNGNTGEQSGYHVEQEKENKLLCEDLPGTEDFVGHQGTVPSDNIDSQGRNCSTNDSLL
In short: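 Cells (CHO, stable ADRB2 overexpression) incubated 18-20hr at 37C; compounds added from DMSO; agonist mix (1nM isoproterenol, 100uM IBMX, 25uM Ro-20-1724) added; 0.5hr RT; d2-cAMP and anti-cAMP-cryptate added; 1hr RT; 665/615 nm read.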

[17] = biological target: D(2) dopamine receptor (Homo sapiens) (UniProt P14416); assay: Dopamine D2 receptor (DRD2) small molecule antagonists, cell-based qHTS assay (AID 1963595; active = well fitted inhibition curve with a large enough effect in the signal ratio in the repeat runs, with a control signal flat; the % refers to the signal ratio; note: potency is the fitted concentration of half-maximal effect)
Sequence of D(2) dopamine receptor (Homo sapiens) (P14416 whole entry, looked up): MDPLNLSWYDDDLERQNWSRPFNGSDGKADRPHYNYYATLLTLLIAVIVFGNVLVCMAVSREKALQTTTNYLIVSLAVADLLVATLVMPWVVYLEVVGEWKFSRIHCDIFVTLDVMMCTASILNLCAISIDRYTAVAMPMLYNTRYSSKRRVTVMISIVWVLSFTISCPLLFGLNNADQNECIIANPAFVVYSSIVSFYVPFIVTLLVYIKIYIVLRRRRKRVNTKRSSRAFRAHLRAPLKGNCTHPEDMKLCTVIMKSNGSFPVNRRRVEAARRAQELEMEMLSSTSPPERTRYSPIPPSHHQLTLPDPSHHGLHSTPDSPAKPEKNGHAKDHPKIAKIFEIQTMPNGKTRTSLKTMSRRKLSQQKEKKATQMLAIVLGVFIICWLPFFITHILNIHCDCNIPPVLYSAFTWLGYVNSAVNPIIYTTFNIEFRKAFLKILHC
In short: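 In this cell-based antagonist screen, compounds act for 10 min at room temperature before a 30 min challenge with 12 nM quinpirole and 200 nM NKH477. cAMP is quantified by HTRF competition in DRD2-HEK293 cells containing 0.1 mM Ro20-1724.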

[18] = p53 small molecule agonists, cell-based qHTS assay with human liver microsomes: qHTS cell viability counter screen (AID 1963579); note: nearly all actives have a fitted effect of over 45% in size; note: potency is the fitted concentration of half-maximal effect
In short: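 Metabolic activation used human liver microsomes and NADPH, both 0.5 mg/mL final, over 16 hours at 37 C on p53RE-bla cells (4,000/well). Cytotoxicity measured by CellTiter-Glo luminescence, 30 min at room temperature.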

[19] = biological target: D(2) dopamine receptor (Homo sapiens) (UniProt P14416); assay: Dopamine D2 receptor (DRD2) small molecule agonists, cell-based qHTS assay (AID 1963594); note: nearly all actives have a fitted effect of over 35% in size
In short: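 HEK293 cells stably expressing DRD2 were cultured 24 h at 37 C, then given Ro20-1724 (0.1 mM final) and compounds for 10 min at room temperature. NKH477 (200nM) was then added for 30 min. cAMP was read by HTRF.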

[20] = biological target: Beta-2 adrenergic receptor (Homo sapiens) (UniProt P07550); assay: Adrenergic beta2 receptor (ADRB2) small molecule agonists, cell-based qHTS assay (AID 1963593);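 note: CHO cells stably overexpressing human ADRB2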
In short: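 CHO cells stably over-expressing ADRB2 were plated overnight at 37C, then dosed with compounds plus a stimulation mix containing 100uM IBMX and 25uM Ro-20-1724 for 0.5hr at room temperature. cAMP was measured by HTRF competition, 1hr.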

Structure (SMILES) | Potency [1] | Potency [2] | Potency [3] | Potency [4] | Potency [5] | Potency [6] | Potency [7] | Potency [8] | Potency [9] | Potency [10] | Potency [11] | Potency [12] | Potency [13] | Potency [14] | Potency [15] | Potency [16] | Potency [17] | Potency [18] | Potency [19] | Potency [20]
O=NN1CCNCC1 | 76.1 µM (active) | inactive | inactive | inactive | inactive | inactive | inactive | inactive | inactive | inactive | inactive | inactive | inactive | inactive | inactive | inactive | inactive | – | – | –
CCC[CH2][Sn]([CH2]CCC)([CH2]CCC)[CH2]CCC | 15.4 µM (active) | inactive | inactive | inactive | inactive | inactive | inactive | 40.8 µM (active) | – | inactive | – | inactive | inactive | – | – | 48.6 µM (active) | 38.6 µM (active) | – | – | –
c1ccc2c(c1)OCC(C1=NCCN1)O2 (stereo not given) | 23.7 µM (active) | inactive | inactive | inactive | inactive | inactive | inactive | – | inactive | inactive | inactive | – | inactive | inactive | inactive | inactive | – | inactive | inactive | –
C[C@@H]1O[C@@H](O[C@@H]2C=C3CC[C@@H]4[C@H](CC[C@]5(C)[C@@H](c6ccc(=O)oc6)CC[C@]45O)[C@@]3(C)CC2)[C@H](O)[C@H](O)[C@H]1O | 0.0106 µM (active) | inactive | inactive | inactive | inactive | inactive | – | – | – | – | – | – | – | – | – | inactive | inactive | inactive | inactive | inactive
COc1cc(CCN)cc(OC)c1OC | inactive | inactive | inactive | inactive | inactive | inactive | inactive | inactive | inactive | 0.182 µM (active) | 0.0752 µM (active) | inactive | inactive | – | inactive | – | – | – | inactive | –
CN(C)c1ccc(N)cc1 | 8.42 µM (active) | inactive | inactive | inactive | inactive | inactive | – | inactive | inactive | inactive | inactive | – | inactive | – | inactive | – | – | 35.5 µM (active) | – | –
N#C/C(N)=C(/N)C#N | inactive | inactive | inactive | inactive | – | inactive | inactive | inactive | inactive | inactive | – | inactive | – | inactive | inactive | inactive | inactive | inactive | inactive | inactive
CN1CCc2cc3c(cc2C1O)OCO3 (stereo not given) | 54.8 µM (active) | inactive | inactive | inactive | – | – | inactive | inactive | – | inactive | inactive | – | inactive | – | – | inactive | inactive | inactive | inactive | –

From PubChem BioAssay (Tox21)
